About 80 (0.08%) of roughly 96,000 compounds were called active. How the calls were made is not given here. Not all results are given here. Entries with a potency or affinity are not part of this list.
Each compound was assayed against Alkaline phosphatase, placental type (Homo sapiens) (UniProt P05187) (assay: PLAP enzyme inhibitors, biochemical, luminescence, HTS (AID 690)). Conditions: purified PLAP, luminescent substrate; at 20 µM; stronger effect = higher value.
Chain of Alkaline phosphatase, placental type (Homo sapiens) (P05187 whole entry, looked up): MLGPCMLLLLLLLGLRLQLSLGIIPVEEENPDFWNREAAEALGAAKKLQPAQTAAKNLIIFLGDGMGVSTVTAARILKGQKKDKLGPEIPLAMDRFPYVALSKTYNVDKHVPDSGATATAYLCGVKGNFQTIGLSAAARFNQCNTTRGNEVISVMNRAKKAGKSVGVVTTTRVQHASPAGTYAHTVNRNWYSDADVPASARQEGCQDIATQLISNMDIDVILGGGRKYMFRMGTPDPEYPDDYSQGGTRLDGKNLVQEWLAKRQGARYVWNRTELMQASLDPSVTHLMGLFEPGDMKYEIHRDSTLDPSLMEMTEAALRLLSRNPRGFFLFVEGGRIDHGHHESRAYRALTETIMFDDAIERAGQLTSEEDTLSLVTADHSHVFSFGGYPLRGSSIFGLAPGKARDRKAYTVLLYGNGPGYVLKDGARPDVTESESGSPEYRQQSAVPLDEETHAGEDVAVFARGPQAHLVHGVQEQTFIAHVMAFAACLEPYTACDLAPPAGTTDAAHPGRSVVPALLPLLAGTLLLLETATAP

inhibition, inactive:
CCOc1cc(/C=C2\CCC/C(=C\c3cc(Cl)c(O)c(OCC)c3)C2=O)cc(Cl)c1O 26.7%, COc1cc(/C=N/N(C)c2ccccc2)cc(Cl)c1O 5.2%, N#CC(/C(=N/S(=O)(=O)c1cccs1)c1ccccc1)c1nc2ccccc2[nH]1 (stereo not drawn) -67.4%, O=C(Nc1ccc(Br)cc1)c1cnccn1 -8.2%, Cc1nc2c(cc(Oc3ccc(S(=O)(=O)N4CCOCC4)cn3)c3ccsc32)s1 -48.6%, CN(C)C(C(=O)NC1CCCCC1)c1ccc(Cl)cc1 (stereo not drawn) -18%, O=C(Nc1ccc2c(c1)OCCO2)C1c2ccccc2C(=O)N2CCc3ccccc3C12 (stereo not drawn) 14.8%, Clc1ccc(/C=C/c2nc3ccccc3[nH]2)cc1 4.3%, Clc1cccc(Cl)c1/C=C/c1nc2ccccc2[nH]1 14.1%, Clc1nc(-c2n[nH]nc2Cl)n[nH]1 14.3%, Nc1nnc(-c2cc3ccccc3oc2=O)s1 3.8%, CNc1nnc(-c2cc3cc(Cl)ccc3oc2=O)s1 -24.2%, CC1(C)Cc2c(sc3nc4n(c(=O)c23)CCC4)CO1 -3.1%, CC1(C)Cc2c(sc3nc4n(c(=N)c23)CCC4)CO1 -9.9%, C=CCOC(=O)C1=C(C)NC2(O)c3ccccc3C(=O)C12O (stereo not drawn) 10.9%, CCCN1C(=O)NC2(O)C(=O)c3ccccc3C12O (stereo not drawn) 0.4%, CCSc1nc2c(c(=O)n1CC)SC(C)C2 (stereo not drawn) -16%, Cn1c(=O)c2c(nc(NCCNC(=O)c3ccco3)n2Cc2ccc(Cl)cc2Cl)n(C)c1=O 6.4%, CN1/C(=C/C=N/n2cnnc2)C(C)(C)c2ccccc21 16.4%, CN1/C(=C\C(=O)c2ccco2)C(C)(C)c2ccccc21 3.8%, C=CCn1c(Cc2csc(N)n2)nnc1SCC(=O)Nc1ccccc1C(F)(F)F 21.5%, CC(=O)c1cc2c(C)cc(=O)oc2cc1O 15.2%, CC(=O)Oc1ccc2c(C)cc(=O)oc2c1 24.6%, CCOC(=O)C(C)n1cnc2c(cnn2-c2ccc(Cl)cc2)c1=O (stereo not drawn) 1.3%, CCc1nnc(NC(=O)c2ccc(S(=O)(=O)N3CCCCCC3)cc2)s1 -15.9%, COc1ccc(C(c2nnnn2C2CCCC2)N2CCC(C(N)=O)CC2)c(OC)c1 (stereo not drawn) -65.7%, Cc1cc([N+](=O)[O-])ccc1NCc1ccccc1 47.4%, COc1ccc(CNc2cc([N+](=O)[O-])ccc2OC)cc1 31.1%, Cc1cc(-c2nc3ncccc3o2)ccc1NC(=O)CC(C)C -19.3%, CSc1cccc(NC(=O)/C=C/c2ccc(Cl)cc2)c1 20.8%, CSc1cccc(NC(=O)Nc2ccccc2)c1 2.1%, CCS(=O)(=O)n1nc(-c2ccc(C)cc2)nc1N 13.8%, CCN1C(=O)C(O)(CC(=O)/C=C/C=C/c2ccccc2)c2ccccc21 (stereo not drawn) -9.7%, CCCN1C(=O)/C(=C/C=C2\N(CC)c3ccccc3C2(C)C)SC1=S 22.7%, Cn1c(=O)oc2cc(S(=O)(=O)N3CCC(C(=O)N4CCc5ccccc5C4)CC3)ccc21 12.8%, Cc1ccc(NC(=S)NCCC(c2ccccc2)c2ccccc2)c(C)c1 -44%, O=C1CC(SCCc2nc3ccccc3[nH]2)C(=O)N1c1ccc(Cl)cc1 (stereo not drawn) -15.3%, COc1ccc(C2=C(C=Nc3c(C)n(C)n(-c4ccccc4)c3=O)C(c3ccccc3C)c3ccccc3O2)cc1OC (stereo not drawn) -61%, Cc1ccc(NC(=O)CCn2cccc2)cc1C 5.5%, O=C(CSc1nc2ccccc2s1)N1c2ccccc2Sc2ccc(Cl)cc21 9.1%, O=c1oc2ccccc2n1CSc1nc2ccccc2s1 46.4%, CCOc1ccc(C(CCc2ccccc2)NC(=O)c2ccccc2OC)cc1OCC (stereo not drawn) -15.5%, CS(=O)(=O)N1CCN(c2nc3ccccc3s2)CC1 2.4%, COc1ccc(NC(=O)/C(C#N)=C/c2ccc(Br)o2)cc1 -0.4%, COc1cc(/C=C(\C#N)C(=O)Nc2ccc(SC(F)F)cc2)cc(OC)c1OC -62%, C/C(=N\Nc1nc(N)cc(Cl)n1)c1cccc([N+](=O)[O-])c1 -13.2%, CCc1ccc(/C(C)=N\Nc2ccc([N+](=O)[O-])cc2)cc1 26.2%, COCCNC(=O)C(c1cccc(OC)c1)N(C(=O)Cn1nnc2ccccc21)c1cccnc1 (stereo not drawn) -24%, CCOc1ccccc1C(=O)Nc1ccc(S(=O)(=O)N2CCOCC2)cc1 -60.6%, O/N=C/c1cc(Cl)ccc1OCc1ccccc1Cl 0%, CCOc1ccc(Cl)cc1/C=N/O 10.1%, COc1cccc(C(=O)NCCC2=CCCCC2)c1 8.1%, COc1cc(/C=N/NC(N)=S)ccc1OCC(=O)Nc1ccc(C)c(C)c1 4.4%, CN1c2ccccc2C(C)(C)C12C=Cc1cc(O)ccc1O2 (stereo not drawn) 27.8%, CN1c2ccccc2C(C)(C)C12C=Nc1c(ccc3ccccc13)O2 (stereo not drawn) 0.3%, CC1=NN(C(=O)Cc2ccc([N+](=O)[O-])cc2)C(O)(c2ccccc2)C1 (stereo not drawn) -32.3%, CCOc1ccc(-c2nnc3sc(COc4ccc(C)cc4)nn23)cc1 -25.7%, CCOc1ccc(-c2nnc3sc(COc4ccccc4)nn23)cc1 8.3%, CCN(CC)S(=O)(=O)c1cc([N+](=O)[O-])ccc1NNC(=O)Nc1ccc(Cl)c(Cl)c1 -23.2%, Cc1cc(-c2nnc(SCC(=O)N3C(C)CCCC3C)o2)no1 (stereo not drawn) 0.5%, CCOC(=O)C1=C(O)/C(=C/c2cc(OC)c(OC)c(OC)c2)N=C1C -30.7%, CCOC(=O)C1=C(O)/C(=C\c2ccc(OC)c(OC)c2)N=C1C -24.6%, Cc1nn(-c2ccccc2)c(C)c1CCC(=O)O -21.2%

Reference: PubChem BioAssay AID690 (Sanford-Burnham Center for Chemical Genomics, 2007)
